MCF10A rerep – induces DNA re-replication in MCF 10a normal breast cells | MCF 10A DNA re-replication, Hoechst nuclear intensity, 48 h | Potency, µM (highest dose often 46.1 µM), for inactives: at the highest dose activity, positive = re-replication, usual class: activators | 350,000 compounds, 2.9% hits; further: potency means the concentration at half of the fitted maximal effect; % of control where 0% means no effect; nearly all actives have a fitted effect of over 50% in size
IL-1B inflam inh – inflammasome signaling inhibition, IL-1 beta readout; 360,000 compounds, 4.7% hits; THP-1 LPS/ATP IL-1B secretion, AlphaLISA, 16 h; hits give low values; activity change, % at 57.5 µM; in the data active means activity change below about -50%; inconclusive means mostly about -30% to -49%; further: on the % scale 0 is the no-effect control and ±100 the full control effect
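THP-1 cells pretreated 1 hr with compounds (up to 57.5 uM final), then stimulated with LPS (250 ng/mL final) plus ATP (1.25 mM final); secreted IL-1B measured by AlphaLISA after 16 hr, decreased signal indicating inhibition.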
KB-3-1 cytotox – kills parental KB-3-1 adenocarcinoma cells; KB-3-1 viability, CellTiter-Glo ATP luminescence, 72 h; Potency, µM (top dose mostly 46.1 µM), actives largely listed as cytotoxic; 400,000 compounds, 1.4% hits; AID 1347075; further: potency means the concentration at half of the fitted maximal effect; on the % scale 0 is the no-effect control and ±100 the full control effect; nearly all actives have a fitted effect of over 60% in size
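Cytotoxicity measured as CellTiter-Glo luminescence after 72 h at 37 C. Compound titrations were pinned onto drug-naive KB-3-1 parental adenocarcinoma cells grown in DMEM with 10% FBS, and normalized data fitted to concentration-response curves.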
KB-V1 cytotox – KB-V1 MDR subline cytotoxicity | KB-V1 MDR cells viability, CellTiter-Glo, 72 h | Potency, µM (titrated, usually from 46.1 µM), actives largely listed as cytotoxic | 400,000 compounds, 3.4% hits | AID 1347076; further: potency means the concentration at half of the fitted maximal effect; on the % scale 0 is the no-effect control and ±100 the full control effect; nearly all actives have a fitted effect of over 60% in size
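Potencies derive from concentration-effect curves fitted to normalized luminescence (CellTiter-Glo) of KB-V1 cells treated for 72 h at 37 degrees C in phenol-red-free DMEM containing 10% FBS.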
SW480 rerep – induces DNA re-replication in SW480 colon adenocarcinoma cells. SW480 DNA re-replication, Hoechst DNA content imaging, 48 h. Potency, µM (top dose mostly 46.1 µM), inactives show top-dose re-replication activation, actives largely listed as activators. 340,000 compounds, 1.8% hits. AID 624297; further: potency means the concentration at half of the fitted maximal effect; % of control where 0% means no effect; nearly all actives have a fitted effect of over 55% in size
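First, 250 cells per well were seeded. Next, compound or vehicle (23 nL) was pinned in, plates sat 48 hr at 37 C. Finally Hoechst was added for 40 min before fluorescence scanning.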
An asterisk follows results filed as active; i = inactive; ? = inconclusive; . = not tested or not shown; [ ] = dose if it differs, or a comment. This is a sample that favours compounds with a hit; in the whole collection about 9.9% have one here. Unless noted, the call rests on the fitted dose curve; in most records, active means well fitted curve in the direction sought with a large enough effect; inconclusive means small, poorly fitted or top-dose-only effect, or another doubt; inactive means no such curve, though single readings can be large; an effect the other way counts as inactive or inconclusive.

SMILES	MCF10A rerep	IL-1B inflam inh	KB-3-1 cytotox	KB-V1 cytotox	SW480 rerep
O=C(NC1CN2CCC1CC2)c1cc(Cl)c([N+](=O)[O-])c2nc[nH]c12 (stereo not given)	?	-104*	i	i	4%
Cc1cc2oc(=O)cc(-c3ccccc3)c2c(C)c1-c1ccc(CO)cc1	?	14	i	i	1%
CCN(CC)c1ccc(C=C2C(=O)NC(=S)NC2=O)cc1	?	-97*	?	?	144%
Cc1cc(C=C2C(=O)NC(=S)NC2=O)c(C)n1C1CCCC1	?	-53*	i	i	24%
COCCO[C@H]1CC[C@@]2(C)C(=CCC3C2CC[C@@]2(C)C3CC[C@]2(C)O)C1 (stereo not given in full)	?	-72*	i	?	?
CCN1/C(=C/C=C/C2=[N+](CC)c3ccccc3C2(C)C)C(C)(C)c2ccccc21	.	-105*	0.0065µM*	8.2µM*	.
O=C(O)CCCC[C@@H]1SC[C@@H]2NC(=O)N[C@@H]21	-4%	-106*	i	i	3%
O=C(Nc1ccon1)c1cccn(Cc2cccc([N+](=O)[O-])c2)c1=O	.	.	i	i	.
CC(C)(C)n1ncc2c(=O)n(Cc3cccc(Cn4cnc5c(cnn5C(C)(C)C)c4=O)c3F)cnc21	-12%	.	?	?	3%[9.22 µM]
COc1ccc(NC(=O)CCOc2cc(C)ccc2C)cc1S(=O)(=O)N1CCCCC1	?	-54*	?	?	1%
CN(C)CCN=Cc1c(O)n(CCC2=CCCCC2)c(=O)[nH]c1=O	-1%	-18	i	i	-4%
O=[N+]([O-])c1ccc(-c2ccccc2)c([As](=O)(O)O)c1	23µM*	-18	i	i	16%
COc1ccc(-c2nn(CCC#N)cc2C(=O)Nc2ccccc2)cc1OC	-2%	-5	i	i	-6%
C=CCN1C[C@H](C)N([C@H](c2ccc(C(=O)N(CC)CC)cc2)c2cccc(OC)c2)C[C@H]1C	4%	.	.	.	3%
CN(C)CC/C=C1\c2ccccc2Sc2ccc(Cl)cc21	?	-57*	i	?	?
CC1CCOC(=O)C=CC=CC(=O)OC2CC3OC4C5OC5(C)C(O)CC4(COC(=O)C1O)C2(C)C31CO1 (stereo not given)	0.23µM*	-104*	0.21µM*	5.8µM*	?
O=Cc1cn(Cc2cccc(F)c2)c2ccccc12	?	21	?	i	?
CCOC(=O)C1(CCc2ccccc2)CCN(Cc2csc(C(C)=O)c2)CC1	24%	-1	i	?	23%
Cc1ccc(S(=O)(=O)NN=Cc2cc(Cl)ccc2O)cc1	?	6	i	i	9%
CN(C)c1ccc(C=C2C(=O)NC(=O)NC2=O)cc1	6%	-5	i	i	3%
C=Cc1cc(OC)c2c(c1)c(=O)oc1c2cc(OC)c2c(O)ccc(C3OC(C)C(O)C(C)(O)C3O)c21 (stereo not given)	3.7µM*	-100*	?	18µM*	8.2µM*
O=C(O)c1sccc1Oc1ccc(F)cc1[N+](=O)[O-]	?	-6	i	i	5%
O=C(CN1CCCCC1)NNC(=O)c1cccc(Br)c1	-34%	8	i	i	-7%
O=[N+]([O-])c1ccc2c(c1)C(c1ccccc1)=NCCN2	3%	-15	i	?	5%
CCN(CC)c1ccc(CNCCc2ccccc2F)cc1	?	-92*	?	21µM*	7%
CC(C)CCn1c(N)c(C(=O)NCc2cccs2)c2nc3ccccc3nc21	1.5µM*	?	i	i	5.8µM*
Cc1cccc(C)c1OCc1n[nH]c(=S)n1N	10%	0	i	i	-98%
C=CCn1c(O)c(C(CC)=NCCCO)c(=O)[nH]c1=O	16%	9	i	i	-9%
Nc1c(C(=O)OCC2CCCO2)c2nc3ccccc3nc2n1Cc1cccs1 (stereo not given)	?	-29	?	i	9%
CCNC(=O)CCSc1nc2cc(Cl)ccc2o1	-2%	35	i	i	?
